Source: PubChem (National Center for Advancing Translational Sciences (NCATS))
Rows were chosen to be rich in hits. Some 7.4% of all compounds tested hit in one or more screens of this group.
Rab9 prom act: activators of Rab9 promoter. Huh7 Rab9 promoter-luciferase reporter, luminescence, 24 h. Potency, µM (titrated, usually from 9.22 µM), for the others: at the top dose activation, negative = inhibition, most hits filed as activators. hit rate 2.8% among 320,000. AID 485297; also: % of control where 0% means no effect; nearly all actives have a fitted effect of over 60% in size
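Cells were plated at 1500 per well in reduced-serum medium with 10% FBS and left 2 h. Compound in DMSO was then added for 24 h at 37 °C. Reporter signal was read by luminescence after 10 min with luciferase detection reagent.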
SMN2 splice enh: enhancers of SMN2 splice variant expression | HEK293 SMN2-luciferase splicing reporter, luminescence, 30-36 h | hit rate 2.8% among 210,000 | Potency, µM (doses to about 46.1 µM), without a hit: top-dose activity change, positive = activation, hits mostly activators; also: % of control where 0% means no effect; nearly all actives have a fitted effect of over 55% in size
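HEK293 cells carry an SMN2 […]–luciferase reporter in which exon 7 inclusion puts luciferase in frame. Cells were plated 10-12 h before compound addition, then incubated 30-36 h at 37C. ONE-Glo luminescence was read; sodium butyrate at 4.5 mM final served as control.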
Luc counter: blocks Kinase-Glo luciferase, a counter-screen artifact | Kinase-Glo luciferase, ATP luminescence, 8 min | Potency, µM (highest dose often 38.3 µM), inactives show at the top dose activity change, negative = inhibition, actives largely listed as inhibitors | hit rate 0.28% among 200,000 | Q27757; also: % is scaled to controls: 0 for no effect and ±100 for the full control effect; nearly all actives have a fitted effect of over 60% in size
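Light output from Kinase-Glo luciferase with luciferin and 10 uM ATP in 50 mM imidazole pH 7.2, KCl, MgCl2, Tween 20, BSA; compound pin-delivered, 8-min ambient incubation, then luminescence read.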
ELG1 genotox: genotoxicity induction in ELG1-luciferase HEK293T cells | hit rate 1.3% among 330,000 | AID 504466 | Potency, µM (highest dose often 46 µM), without a hit: at the top dose activity change, positive = activation, most hits filed as activators | HEK293T ELG1-luciferase reporter, luminescence, 16 h; also: % of control where 0% means no effect; nearly all actives have a fitted effect of over 60% in size
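HEK293T cells expressing luciferase-tagged ELG1 were treated with compound or DMSO for 16 hr at 37°C. Luciferase activity was then read after 30 min with ONE-Glo at room temperature; rising signal flags genetic stress.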
FLuc counter: inhibits or activates purified firefly luciferase, miR-21 counter-screen | AID 588342 | purified FLuc, Km substrates, luminescence inhibition | Potency, µM (series often up to 57.5 µM), inactives show at the top dose activity change, negative = inhibition, usual class: inhibitors | hit rate 6.9% among 360,000;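 also: plate controls were vehicle for no effect and reference inhibitor for full effect; nearly all actives have a fitted effect of over 55% in size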
Target sequence (P08659 whole entry, looked up): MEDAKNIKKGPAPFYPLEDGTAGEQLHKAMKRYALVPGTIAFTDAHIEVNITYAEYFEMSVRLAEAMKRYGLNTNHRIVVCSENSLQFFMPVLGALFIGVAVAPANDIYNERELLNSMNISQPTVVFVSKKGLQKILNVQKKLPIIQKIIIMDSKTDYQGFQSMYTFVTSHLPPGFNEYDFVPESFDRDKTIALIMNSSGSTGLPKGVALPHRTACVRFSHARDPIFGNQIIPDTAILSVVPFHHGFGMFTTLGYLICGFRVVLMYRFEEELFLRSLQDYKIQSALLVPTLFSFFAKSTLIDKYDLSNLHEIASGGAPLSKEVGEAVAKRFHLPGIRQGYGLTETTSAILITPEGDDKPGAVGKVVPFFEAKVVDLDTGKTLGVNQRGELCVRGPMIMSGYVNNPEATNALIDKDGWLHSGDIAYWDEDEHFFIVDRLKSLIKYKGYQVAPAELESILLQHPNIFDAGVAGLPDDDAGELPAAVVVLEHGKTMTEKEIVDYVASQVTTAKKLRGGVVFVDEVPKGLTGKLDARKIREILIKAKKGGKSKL
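Biochemical qHTS of compounds, final roughly 60 µM downward over six points, against 10 nM purified firefly luciferase using Km concentrations of substrates (10 uM D-luciferin, 10 uM ATP) in Tris acetate pH 7.5 buffer; luminescence output.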
NPC1 promoter act: activators of NPC1 promoter | Huh7 NPC1 promoter luciferase reporter, 24 h | Potency, µM (doses to about 9.22 µM), inactives show top-dose activation, usual class: activators | hit rate 2.4% among 320,000 | AID 485313; also: % of control where 0% means no effect; nearly all actives have a fitted effect of over 60% in size
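Huh7 reporter cells (NPC1 promoter driving luciferase) are dosed with compound for 24 h at 37 °C, 5% CO2; luciferase detection reagent is then added and luminescence measured after 10 min at ambient temperature.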
Starred values were filed as active, the others as inactive; u = inconclusive; x = no result given; [ ] = another dose, or the depositor's remark. Calls follow the shape of the dose curve; as a rule, active = well fitted curve in the direction sought with a large enough effect; inconclusive = small, poorly fitted or top-dose-only effect, or another doubt; inactive = no such curve, though single readings can be large; an effect the other way counts as inactive or inconclusive. Potency is read from the fitted curve at half-maximal effect.

SMILES | Rab9 prom act | SMN2 splice enh | Luc counter | ELG1 genotox | FLuc counter | NPC1 promoter act
O=C(N/N=C\c1ccc2c(c1)OCO2)c1ccc(Cn2cc(Br)c([N+](=O)[O-])n2)o1 | 2.0% | x | -17.3% | 2.9% | 6.01µM* | 2.6%
Cc1nc(NC(=O)c2ccccc2)nc2cc3c(cc12)OCO3 | u | u | u | u | 16.9µM* | u
Cc1nc2cc(OCc3cc(C(=O)NC(C)c4cnn(C)c4)no3)ccc2s1 (configuration not stated) | 26.8% | x | x | -4.3% | 16.9µM* | 12.5%
CCCOc1ccc(C(=O)Nc2ccc(NC(=O)c3ccccc3)c(Br)c2)cc1 | x | -18.4% | x | x | 0.8% | x
COC(=O)c1nnc(N[C@@H](Cc2c[nH]c3ccccc23)C(=O)OC)nc1C(=O)OC | x | 14.2% | 4.8% | x | x | x
Cc1ccc(-c2nc(C#N)c(NCc3ccco3)o2)cc1 | u | u | -0.9% | 5.8µM* | 4.78µM* | u
Cc1ccc(N2C(=O)CS(=O)C(c3ccccc3)C2=O)cc1C (configuration not stated) | 11.5% | -2.8% | 0.3% | 13.5% | 12µM* | 4.0%
COc1ccc(NCc2nnc(SCC(=O)Nc3cc(C(F)(F)F)ccc3Cl)o2)cc1 | -3.4% | 6.2% | -4.8% | -0.7% | 16.9µM* | -2.2%
CCOc1ccc(NC(=O)Nc2ccc3nsnc3c2)cc1 | 29.8% | 19.6% | 1.2% | -2.7% | u | 12.8%
Cc1nc2cc(NC(=O)Nc3cccc([N+](=O)[O-])c3)ccc2n1C | 0.708µM* | x | x | u | 1.9µM* | 0.355µM*
CCn1ccc(C(=O)NC2CCCC2)n1 | 7.5% | x | x | 6.8% | 0.7% | 1.5%
Cc1ccc(-c2cn3c(n2)SCC3)cc1 | 2µM* | 11.2µM* | -4.5% | -6.8% | u | 2.24µM*
Cc1cccc(/C=C2/C(=O)/C(=C/c3ccccc3C)C3CCC2N3C)c1 (configuration not stated) | 4.3% | -34.1% | -0.2% | 0.9% | 0.0% | 0.1%
COc1cccc(NC(=O)Cn2c(=O)ccc3cc(S(=O)(=O)N4CCC(C)CC4)ccc32)c1 | x | x | x | x | 1.3% | x
O=C1CSC(=S)N1/N=C/c1ccc2c(c1)OCCO2 | -4.0% | x | x | 0.0% | 16.9µM* | -4.2%
COc1ccc(C2CC(=O)c3c(C)nc(N4CCN(C=O)CC4)nc3C2)c(OC)c1 (configuration not stated) | x | -26.1% | x | x | 1.5% | x
COc1ccc(NC(=O)c2ccc(S(=O)(=O)N(C)C)cc2)cc1 | 1.0% | x | -0.5% | 3.0% | -17.7% | -3.6%
CN(C)c1ccc(C(=O)OCC(=O)NCCNC(=O)COC(=O)c2ccc(N(C)C)cc2)cc1 | 1.41µM* | x | x | u | 4.78µM* | 3.98µM*
CC(C)(C)C(=O)N/C(N)=N/c1nc2ccccc2o1 | 0.447µM* | x | x | u | 3.5% | 0.891µM*
Cc1ccc(C(=O)NCC(c2cccnc2)N2CCc3ccccc32)cc1C (configuration not stated) | x | x | x | x | -14.0% | x
CC(C)(C)NC(=O)c1ccc(C(=O)NC(C)(C)C)cc1 | -13.7% | x | x | 1.2% | 0.6% | 3.4%
C/C(=N\NC(=O)COc1ccccc1)c1ccc(O)cc1 | 20.7% | x | -0.6% | 9.0% | u | 17.6%
CC1(C)C[C@@H]2C(=O)CCC3O[C@@]3(C)CCC21 (some centres not stated) | x | -2.2% | -0.5% | x | x | x
CN(C)c1ccc(/C=N/Nc2nc3ccccc3o2)cc1 | 0.1µM* | x | x | u | 0.536µM* | u
Cc1cc(C)cc(NC(=O)N2CCc3ccccc3C2)c1 | u | x | x | u | 19µM* | u
SMILES | Rab9 prom act | SMN2 splice enh | Luc counter | ELG1 genotox | FLuc counter | NPC1 promoter act
C[C@H]1Cc2c(-c3ccccc3)nc3c(c2CO1)CN(C(=O)c1cc(I)ccc1F)CC3 | x | 3.3%[9.22 µM] | -2.0%[7.66 µM] | x | x | x
COc1ccccc1Nc1nc(Cl)nc(NC(C)(C)C)n1 | 9.4% | -7.3% | -0.1% | -5.5% | u | -0.1%
CC(=O)N(/N=C1\Sc2ccccc2C1=O)c1ccccc1 | 23.0% | 14.1µM* | -1.1% | u | u | 23.1%
CCOc1ccccc1NC1=C(Cl)C(=O)N(c2ccc(OC)cc2)C1=O | -4.1% | 12.3% | 2.9% | 2.4% | 0.3% | 2.9%
Cc1ccc2nc(NC(=O)C3CCCN(S(=O)(=O)c4cnc[nH]4)C3)sc2c1 (configuration not stated) | u | u | 1.5% | 5.0% | 12µM* | u
CCOC(=O)c1cccc(NC(=O)/C=C/c2cccc([N+](=O)[O-])c2)c1 | 16.1% | -22.2% | -2.3% | 1.8% | -11.0% | -0.5%
CCOC(=O)c1cnc(Nc2nc3ccccc3o2)nc1CSC(=S)N(CC)CC | 13.4% | -7.2% | -1.5% | 0.4% | -11.1% | 7.7%
O=c1c2ccccc2sn1-c1ccc(S(=O)(=O)N2CCCC2)cc1 | 20.8% | -7.3% | -3.4% | -0.4% | 4.78µM* | 9.1%
COc1cc2c(cc1NS(=O)(=O)c1cccc(C#N)c1)n(C)c(=O)n2C | x | x | x | x | -12.0% | x
c1ccc(OCCSc2nc3ccccc3o2)cc1 | 20.6% | -9.5% | 11.6% | 14.3% | 21.3µM* | 19.0%
COc1ccc(C(=O)O/N=C(\N)c2cccc(C)c2)cc1OC | u | x | x | u | 21.3µM* | u
Cc1ccc(C)c(OCCCCn2cnc3ccccc3c2=O)c1 | -3.2% | x | x | -5.4% | -12.0% | -1.2%
O=C(CN1CCCC1)Nc1nc(-c2ccc3c(c2)CCN3C(=O)c2ccccc2F)cs1 | 13.4% | x | x | -14.8% | 23.9µM* | 20.0%
Cc1nn(-c2ccccc2)c2sc(C(=O)O)cc12 | 3.4% | u | -0.5% | 0.3% | u | 1.3%
COc1ccc(NC(=O)Nc2ncccc2C)cc1 | u | 11.2µM* | -4.6% | u | 10.7µM* | u
Cc1csc(NC(=O)c2ccc(C)c([N+](=O)[O-])c2)n1 | 1.12µM* | 3.55µM* | -28.2% | u | 1.07µM* | 2µM*
COc1cc2c(C#N)c(N3CCCC3)nc(N)c2c(N)n1 | -1.1% | x | x | 11.3% | 16.9µM* | -1.2%
Nc1cc(C2CCCC2)nn1-c1ccccc1 | u | 20µM* | 12.6µM* | u | 15.1µM* | 2.24µM*
CN1/C(=C\C=C2/SC(=S)NC2=O)C(C)(C)c2ccccc21 | -32.5% | x | -12.7% | 0.1% | u | -12.8%
COc1cc(SC)ccc1C(=O)Nc1ccc2c(c1)OCCO2 | 0.891µM* | 5.62µM* | -18.3% | u | 0.536µM* | u
CCCSCCCNC(=O)C1CCN(c2nn3cc(-c4ccc(F)cc4)nc3s2)CC1 | x | x | x | x | -6.5% | x
Cc1c(/C=N/Nc2ccc(C(=O)O)cc2)c2ccccc2n1C | 1.41µM* | x | x | u | 10.7µM* | 2.24µM*
COc1ccc(OCc2cc(C(=O)N3CCOCC3)no2)c(Cl)c1 | 1.41µM* | x | x | 18.3µM* | 6.75µM* | 1.58µM*
O=C(OCc1cnc(Cl)s1)c1ccccc1Cl | 8.2% | 5.5% | -1.6% | 0.9% | u | -2.8%
